Screening results from PubChem BioAssay.
LDHA block: blocks human lactate dehydrogenase A; purified LDHA, NADH/diaphorase-resazurin fluorescence; stronger effect = lower value; activity change, % (values are at about 110 or 230 µM); actives 0.15% (n = 480,000); AID 1347041; in the data active = activity change below about -30%; inconclusive = mostly about -25% to -30%
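LDH5 2 nM; NADH 0.06 mM, pyruvate 0.2 mM; 200 mM Tris pH 7.4, EDTA, Tween-20; 5 min RT. Detection: diaphorase 0.133 mg/mL + resazurin 37 µM, fluorescence ex540/em590 at 0 and 20 min; normalized to enzyme-free and DMSO wells.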
Gal4-VP16 FLuc: Gal4-VP16 reporter inhibition counter-screen. Drosophila S2 Gal4-VP16 UAS-luciferase, luminescence, 20 h. Potency, µM (top dose mostly 53.6 µM), usual class: inhibitors. actives 3.5% (n = 310,000). AID 2546;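 also: Gal4-VP16 expression switched on by copper sulfate through the metallothionein promoter; nearly all actives have a fitted effect of over 50% in size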
RORgamma inh: blocks mouse ROR gamma transcriptional activity | Potency, µM (top dose mostly 53.6 µM), hits mostly inhibitors | P51450 | actives 5.4% (n = 310,000) | Drosophila S2 Gal4-RORgamma UAS-luciferase reporter, 20 h; also: nearly all actives have a fitted effect of over 60% in size
Target sequence (P51450 whole entry, looked up, the tested form may be a part): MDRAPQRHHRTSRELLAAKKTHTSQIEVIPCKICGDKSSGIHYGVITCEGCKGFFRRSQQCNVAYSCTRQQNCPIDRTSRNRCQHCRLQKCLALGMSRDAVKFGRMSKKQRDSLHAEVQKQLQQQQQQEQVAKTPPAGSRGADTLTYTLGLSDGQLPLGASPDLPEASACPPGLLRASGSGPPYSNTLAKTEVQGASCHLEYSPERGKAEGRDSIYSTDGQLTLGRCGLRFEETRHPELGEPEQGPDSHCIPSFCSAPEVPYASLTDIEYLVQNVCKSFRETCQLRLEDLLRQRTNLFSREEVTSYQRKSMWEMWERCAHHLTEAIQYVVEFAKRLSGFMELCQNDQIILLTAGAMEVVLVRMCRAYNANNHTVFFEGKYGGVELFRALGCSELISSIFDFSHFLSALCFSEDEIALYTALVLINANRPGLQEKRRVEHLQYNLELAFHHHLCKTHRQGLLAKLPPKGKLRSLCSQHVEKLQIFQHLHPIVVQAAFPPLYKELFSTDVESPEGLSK
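Compounds are pin-transferred onto Drosophila Schneider cells expressing a copper-inducible Gal4–ROR gamma transactivation domain fusion. After 1 hr, copper sulfate is added to 700 uM final; luciferase is read 20 hr later.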
IL-1B inflam inh: inflammasome signaling inhibition, IL-1 beta readout; THP-1 LPS/ATP IL-1B secretion, AlphaLISA, 16 h; stronger effect = lower value; activity change, % at 57.5 µM; actives 4.7% (n = 360,000); AID 743279; in the data active = activity change below about -50%; inconclusive = mostly about -30% to -49%
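THP-1 cells pretreated 1 hr with compounds (up to 57.5 uM final), then stimulated with LPS (250 ng/mL final) plus ATP (1.25 mM final); secreted IL-1B measured by AlphaLISA after 16 hr, decreased signal indicating inhibition.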
TDP1 cell noCPT: qHTS for Inhibitors of human tyrosyl-DNA phosphodiesterase 1 (TDP1): qHTS in cells in absence of CPT. DT40 Tdp1-/- hTDP1 cells, no CPT, ATP luminescence, 48 h. Potency, µM (highest dose often 46.2 µM), actives largely listed as inhibitors. actives 15% (n = 420,000). AID 686978, 2013; also: nearly all actives have a fitted effect of over 55% in size
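Chicken DT40 Tdp1-/- cells complemented with human TDP1, screened without camptothecin (DMSO vehicle only), 400 cells/well. Compounds pin-transferred, cells incubated at 37 °C for at least 48 hr. Growth read as ATP-dependent luminescence (CellTiter-Glo, 30 min at RT).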
DT40 TDP1 CPT: growth inhibition of DT40 Tdp1-/-;hTDP1 cells with camptothecin (screen for TDP1 inhibitors); chicken DT40 Tdp1-/-;hTDP1 cells + 20 nM CPT, ATP luminescence, 48 h; Potency, µM (series often up to 46.2 µM), hits mostly inhibitors; actives 12% (n = 420,000); AID 686979; also: nearly all actives have a fitted effect of over 55% in size
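Cell growth measured by CellTiter-Glo luminescence after a minimum 48 h, 37 C compound exposure with 20 nM CPT in Tdp1-knockout DT40 cells stably expressing hTDP1, seeded 400/well; qHTS titration format.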
Numbers stand for hits; i = inactive; ? = inconclusive; nt = no result shown. In the library only some 18% were active in any assay of this set; here they are far more common. Unless noted, calls follow the shape of the dose curve; as a rule, active = well fitted curve in the direction sought with a large enough effect; inconclusive = small, poorly fitted or top-dose-only effect, or another doubt; inactive = no such curve, though single readings can be large; an effect the other way counts as inactive or inconclusive.

SMILES | LDHA block | Gal4-VP16 FLuc | RORgamma inh | IL-1B inflam inh | TDP1 cell noCPT | DT40 TDP1 CPT
CCc1ccc(-c2csc(/C(C#N)=C/Nc3ccccc3C(C)C)n2)cc1 | i | nt | nt | nt | nt | nt
COC(=O)CCC(=O)NC(=S)Nc1sc(C)c(C)c1C(N)=O | i | i | i | i | 0.146µM | 0.164µM
COc1ccccc1NC(=O)CSc1oc(-c2ccc(F)cc2)nc1S(=O)(=O)c1ccc(Br)cc1 | i | nt | nt | nt | 13µM | 21µM
Nc1nonc1-c1nc2ccccc2n1CC(=O)NC1CCCC1 | i | i | i | i | i | i
COc1ccc(C(=O)c2ccc(N(C)C)cc2)c(OC)c1 | i | i | i | i | 2.82µM | 3.16µM
CCN(CC)c1ccc(NC(=O)c2ccccc2F)cc1 | i | i | i | i | 23µM | ?
COc1ccc(-c2nc3c(s2)CN(C(C(=O)O)c2c[nH]c4ccc(CO)cc24)CC3)cc1OC (stereo unspecified) | i | nt | nt | nt | nt | nt
CCOc1cc(CNc2ncc(-c3ccc(OC)cc3)n2C)ccc1O | i | i | i | i | 18µM | ?
COc1cccc(C(=O)Nc2ccc(NC(=O)c3ccco3)nc2)c1 | i | i | i | i | ? | i
COC(=O)C(Cc1ccc(OC(=O)c2ccc(C(F)(F)F)cc2)cc1)N1Cc2ccccc2C1=O (stereo unspecified) | i | i | ? | i | 18µM | 16µM
CC(=O)NCCc1nc2ccccc2n1CCCCOc1ccccc1 | i | i | i | i | 13µM | ?
CC(C)N(CCNC(=O)c1ccc(CS(=O)(=O)c2c(Cl)cccc2Cl)o1)Cc1ccccc1 | i | i | i | i | ? | 20.6µM
O=C(CSC1=NNC(c2ccccn2)S1)Nc1ccc(C(F)(F)F)cc1 (stereo unspecified) | i | 5.01µM | 3.16µM | i | 3.66µM | 4.11µM
Cc1ccc([N+](=O)[O-])c(C(=O)N/N=C/c2cccs2)c1 | i | 1.26µM | 1.41µM | i | ? | ?
Fc1ccc(CSc2ncnc3c2ncn3C2CCCCO2)cc1 (stereo unspecified) | i | nt | nt | i | ? | ?
COc1cc(Nc2ccc(C)cc2)c([N+](=O)[O-])nc1[N+](=O)[O-] | i | i | i | i | 2.59µM | 2.06µM
CN(C(=O)CSc1nc2ccc(NC(=O)c3ccccc3)cc2s1)c1ccccc1 | i | nt | nt | nt | ? | ?
O=C(NC1CC2CCC1C2)c1ccc(I)cc1 (stereo unspecified) | i | nt | nt | nt | nt | nt
Cn1c(=O)c2c(nc(Cl)n2CC(=O)N(Cc2ccccc2F)C2CC2)n(C)c1=O | i | nt | nt | nt | nt | nt
Cc1cccc(N2CCN(C(=O)CS(=O)(=O)Cc3nc(-c4ccccc4C)oc3C)CC2C)c1 (stereo unspecified) | i | nt | nt | nt | ? | 15µM
COc1cc(NC(=S)NCc2cccnc2)c(OC)cc1Cl | i | i | i | i | i | i
CCOC(=O)c1c(CC(C)C)csc1NC(=O)COC(=O)c1cc(OC)c(OC)cc1[N+](=O)[O-] | i | i | i | i | 5.8µM | 12µM
CC(C)C(=O)Nc1sc2c(c1-c1nc3ccccc3s1)CCN(C(C)C)C2 | i | nt | nt | nt | nt | nt
CC(=O)Nc1cccc(C(C)NC(=O)NOCc2ccccc2)c1 (stereo unspecified) | i | nt | nt | nt | nt | nt
COc1ccc(Cl)cc1NC(=S)NCCc1c[nH]c2ccccc12 | i | 7.1µM | 5.6µM | i | ? | ?
SMILES | LDHA block | Gal4-VP16 FLuc | RORgamma inh | IL-1B inflam inh | TDP1 cell noCPT | DT40 TDP1 CPT
COC(=O)c1ccc(CO/N=C/c2ccc(Cl)cc2Cl)cc1 | i | nt | nt | nt | nt | nt
CCC(=O)Nc1cc(Cl)ccc1N1CCN(C(=O)CC)CC1 | i | i | i | i | ? | i
CN(C(=O)CSc1nc2ccc(NC(=O)c3ccco3)cc2s1)c1ccccc1 | i | nt | nt | nt | 23µM | 18µM
O=C(Nc1cc(Cl)cc(Cl)c1)c1ccc(F)c(S(=O)(=O)NC2CCCC2)c1 | i | nt | nt | nt | 18.4µM | 16.4µM
Cc1ccc2ncn(Cc3ncc(-c4cccc(Cl)c4)o3)c(=O)c2c1 | i | nt | nt | nt | nt | nt
O=C1N=C(N2CCCC2C(=O)O)S/C1=C\c1ccco1 (stereo unspecified) | i | i | i | i | 18.4µM | 8.2µM
CC1CCC/C(=N\NC(=S)NCc2ccccc2)C1 (stereo unspecified) | i | ? | 11µM | i | i | i
O=C(Cc1ccc([N+](=O)[O-])cc1)Nc1nccs1 | i | i | i | i | i | i
CCc1ccc(C(=O)c2cnc3ccc(OC)cc3c2N2CCOCC2)cc1 | i | nt | nt | nt | nt | nt
CCC(C(=O)NCCCc1ccccc1)n1nc(C)c2c(C)n(-c3ccccc3)nc2c1=O (stereo unspecified) | i | i | i | i | i | ?
Cn1nnc(NC(=S)NC(=O)c2ccc(-c3ccc(Br)cc3)o2)n1 | i | 5µM | 0.71µM | i | ? | i
CC(C)(C)NC(=O)CC1(C(=O)N2CCC(c3c[nH]c4ccccc34)CC2)CCCC1 | i | nt | nt | nt | nt | nt
COc1ccc(NC(=O)C(=O)NCc2ccccc2)c(OC)c1 | i | nt | nt | nt | nt | nt
COc1ccccc1Oc1ccc2c(c1)C(=O)N(c1cccc(O)c1)C2=O | i | ? | i | i | i | i
CCOc1ccccc1NC(=O)c1c(NC(=O)c2ccccc2)sc2c1CCCC2 | i | nt | nt | nt | ? | 4.1µM
CCn1c(=N)n(CC(O)c2ccccc2)c2ccccc21 (stereo unspecified) | i | i | ? | i | i | i
COc1ccc(S(=O)(=O)Nc2ccccc2C(=O)Nc2nc(-c3ccc(F)cc3)cs2)cc1OC | i | ? | ? | ? | 16µM | ?
COc1ccc(CCNC(=O)[C@H](CCS(C)(=O)=O)N2Cc3ccccc3C2=O)cc1OC | i | nt | nt | nt | nt | nt
CC(C)CCn1cnc2c(sc3nc4c(cc32)CSC(C)(C)C4)c1=O | i | i | i | i | 16µM | ?
CCC(C)NC(=S)N(CCc1ccccc1)Cc1cc2cc(OC)c(OC)cc2[nH]c1=O (stereo unspecified) | i | ? | i | ? | 18.4µM | ?
O=C(CSc1nnc(-c2ccncc2)n1C1CC1)Nc1ccccc1C(=O)NC1CC1 | i | nt | nt | nt | nt | nt
O=C(NC(Cc1ccccc1)C(=O)N1CCN(c2ccccc2O)CC1)c1ccccc1 (stereo unspecified) | i | nt | nt | i | 16.4µM | ?
Cc1ccc(S(=O)(=O)NC(C)C(c2cccs2)N2CCN(C)CC2)cc1 (stereo unspecified) | i | i | i | i | i | i
CSc1ccc(CN(C)C(=O)c2ccc3c(c2)CCCC3)cc1 | i | nt | nt | nt | nt | nt
COC(=O)C(Cc1ccc(OC(=O)c2ccc(Cl)cc2)cc1)N1Cc2ccccc2C1=O (stereo unspecified) | i | ? | i | i | ? | ?
COc1ccc(OC)c2[nH]c(C(=O)NCCC(=O)Nc3ccc4c(c3)OCCO4)cc12 | i | nt | nt | nt | nt | nt
